# Compounds with a hit are over-represented: about 11% of the library has one in this group of screens.
# BAZ2B inh = BAZ2B (human) inhibition; 360,000 compounds, 4.4% hits; Potency, µM (doses to about 114 µM), for the others: at the top dose activity change, negative = inhibition, actives largely listed as inhibitors; AlphaScreen BAZ2B-H3K14Ac peptide displacement; Q9UIF8; note: % is set by controls: 0 for no effect and ±100 for the full control effect; nearly all actives have a fitted effect of over 60% in size
#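 AlphaScreen displacement of biotin-H3(5-23)K14Ac peptide (50 nM final) from BAZ2B (50 nM final) in PBS pH 7.4, 0.01% Tween-20; complex preformed 30 min RT, then compounds (top 110 uM) 30 min RT, beads 20 min dark.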
# HP1b chromo inh = blocks HP1-beta chromodomain binding to methylated histone tails; P83916; AlphaScreen HP1-beta / biotin-H3K9me3 peptide binding; Potency, µM (titrated, usually from 114 µM), without a hit: at the top dose activity change, negative = inhibition, actives largely listed as inhibitors; 390,000 compounds, 0.56% hits; note: nearly all actives have a fitted effect of over 70% in size
#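 AlphaScreen: HP1-beta (50 nM) preformed 30 min with biotin-H3(1-18)K9me3 peptide (50 nM) in PBS pH 7.4, 0.01% Tween-20. Compound added for 30 min at RT, then streptavidin donor/nickel chelate acceptor beads (10 ug/mL) for 30 min.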
# L3MBTL1 inh = L3MBTL1 (human) inhibition. Q9Y468. AlphaScreen L3MBTL1–H3K9me1 peptide binding. Potency, µM (top dose mostly 57.1 µM), inactives show top-dose activity, negative = inhibition, usual class: inhibitors. 230,000 compounds, 0.66% hits. AID 485360; note: % is set by controls: 0 for no effect and ±100 for the full control effect; nearly all actives have a fitted effect of over 60% in size
#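 AlphaScreen assay: L3MBTL1 (50 nM final) was preincubated 30 min at room temperature with biotinylated H3(1-15)K9me1 peptide (75 nM final), then 30 min with library compounds; streptavidin donor and nickel chelate acceptor beads (10 ug/mL final) added, 30 min dark.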
# JMJD2A Tudor = blocks the human JMJD2A Tudor domain; O75164; AlphaScreen JMJD2A-Tudor / H3K4me3 peptide binding; Potency, µM (series often up to 114 µM), for inactives: at the top dose activity change, negative = inhibition, actives largely listed as inhibitors; 390,000 compounds, 4.4% hits; AID 504339; note: % is set by controls: 0 for no effect and ±100 for the full control effect; nearly all actives have a fitted effect of over 50% in size
# G9a block = G9a (human) methyltransferase inhibition. Q96KQ7. Potency, µM (titrated, usually from 102 µM), without a hit: at the top dose activity, negative = inhibition, most hits filed as inhibitors. 350,000 compounds, 8.8% hits. G9a H3K9 monomethylation, AlphaScreen, 2 h; note: % is set by controls: 0 for no effect and ±100 for the full control effect; nearly all actives have a fitted effect of over 75% in size
#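 AlphaScreen detection with an anti-monomethyl H3K9 antibody quantified product after a 2 h room-temperature reaction containing 500 nM biotinylated H3K9 peptide, 20 µM SAM and 20 nM enzyme, which had been preincubated 15 min with compound.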
# * marks the source's active call; other numbers are inactive results; ? = inconclusive; / = no result given; [ ] = another dose, or the depositor's remark. Calls come from the whole dose curve; as a rule, active = well fitted inhibition curve with a large enough effect; inconclusive = small, poorly fitted or top-dose-only effect; inactive = no such curve, though single readings can be large or run the other way. Potency is the fitted concentration of half-maximal effect.
SMILES,BAZ2B inh,HP1b chromo inh,L3MBTL1 inh,JMJD2A Tudor,G9a block
COc1ccc(N/N=C(/C#N)S(=O)(=O)C(C)(C)C)cc1,-37.2%,27.8%,/,-6.8%[57.1 µM],50.1µM*
CC(=O)NC1=NN(C(C)=O)C(C)(c2cccnc2)S1 (stereo unspecified),5.2%,-0.3%,/,-8.0%,44.7µM*
O=C(Nc1ccc2c(c1)OCO2)C1CCN(S(=O)(=O)Cc2ccccc2)CC1,0.6%,41.2%,-0.3%,-10.4%,11.6%[59 µM]
CCCn1c(NCc2cccs2)nc2ccccc21,/,45.5%,4.5%,-14.1%,9.7%[59 µM]
CCCCOC(=O)CNc1n[nH]c(=S)[nH]c1=O,-34.9%,23.3%,/,-23.9%,-2.8%[12.7 µM]
N#CC1=C(N)N2C(=C(C#N)C1c1ccc(Br)cc1)Nc1ccccc12 (stereo unspecified),3.6%,1.5%,13.7%,-28.9%,10µM*
COc1ccc2oc(=O)c(-c3csc(Nc4cccc(O)c4)n3)cc2c1,0.9%,39.8%,25.3%,7.9%,3.4%[59 µM]
CCCC(c1nnnn1Cc1cccs1)N1CCN(c2ccc(OC)cc2)CC1 (stereo unspecified),44.7µM*,?,-19.6%,?,17.8µM*
COC(=O)CCCC1=CC2=CC(=O)C(C)(OC(=O)c3cccs3)C(=O)C2=CN1c1ccc(OC)cc1 (stereo unspecified),-30.0%,-9.9%,/,?,-5.9%[59 µM]
COc1cc2c(cc1OC)C1(Nc3c-2c(-c2ccccc2)nn3-c2ccccc2)C(=O)Nc2ccccc21 (stereo unspecified),?,-33.3%,/,?,79.4µM*
O=C1N(C2CCCC2)C[C@@H]2C[C@@H](c3cccn3-c3ccccn3)N3CCC[C@@]123,-1.2%,27.4%,-7.1%,-10.5%,-33.5%
Cc1onc(-c2ccccc2)c1-c1n[nH]c(=S)n1-c1ccc(C(=O)O)cc1,?,29.0%,/,44.7µM*,?
CCOc1ccc(N2CC(C(=O)Nc3nnc(SCCOC)s3)CC2=O)cc1 (stereo unspecified),-1.0%,0.8%,/,-16.1%,70.8µM*
COC(=O)c1ccc(N)cc1O,4.6%,20.5%,/,-16.2%,1.0%[59 µM]
CCOC(=O)CSc1nnc(CNC(=O)c2cccs2)n1-c1cccc(C)c1,-0.2%,26.8%,-1.1%,1.5%,-9.4%[12.7 µM]
O=C(CCSc1ccccc1)Nc1nccs1,-20.7%,11.5%,/,-10.8%,-3.8%[59 µM]
COCCNC(=O)NC1(C(F)(F)F)Oc2ccc(Cl)cc2O1 (stereo unspecified),7.3%,-22.6%,-0.2%,-9.9%[57.1 µM],39.8µM*
N=C1/C(=C\c2ccc(-c3cccc(C(=O)O)c3)o2)C(=O)N=C2SC=C(c3ccccc3)N12,22.4µM*,?,22.4µM*,-20.6%[11.4 µM],11.2µM*
CCC(Cc1ccccc1)NC(=O)/C=C/c1ccco1 (stereo unspecified),-5.4%,5.1%,1.8%[2.29 µM],-22.4%,18.0%[0.501 µM]
Cc1ccc(/C=C(\C#N)C(=O)Nc2ccc(Br)cc2)o1,-1.7%,42.9%,/,-6.5%,5.5%[59 µM]
Cc1cc(O)c(CN(C)C)c2c1C(=O)/C(=C/c1ccco1)O2,-21.6%,-9.3%,/,-25.6%,6.31µM*
CNC(=O)c1nnsc1S(=O)(=O)c1ccc(Cl)cc1,-14.6%,-14.7%,?,1.4%,14.1µM*
Cc1ccc(OCC(=O)N(Cc2ccc(N(C)C)cc2)C2CCS(=O)(=O)C2)cc1C (stereo unspecified),44.7µM*,?,-4.3%,?,/
NC(=O)CSc1nnc(Cc2csc(Nc3ccccc3)n2)n1Cc1ccccc1,4.1%,19.3%,-9.6%,?,35.5µM*
CCN(CC)S(=O)(=O)c1ccc(N2CCOCC2)c(NC(=O)CC(C)(C)C)c1,12.4%,5.1%,-4.5%,-28.1%,79.4µM*
COCCCNC(=O)c1ccc(Cn2c(=O)c3ccccc3n(CC(N)=O)c2=O)cc1,-1.9%,23.7%,/,-18.2%,6.2%[59 µM]
CN(C)S(=O)(=O)c1cccc(NC(=O)c2ccc3c(c2)S(=O)(=O)N=C2CCCCCN23)c1,-31.7%,/,-5.5%,/,31.6µM*
Cc1ccccc1-c1nccc(NCCN2CCOCC2)n1,/,/,/,/,0.6%[0.501 µM]
O=C(c1ccc(Cl)c(S(=O)(=O)N2CCOCC2)c1)N(Cc1nnc(-c2ccccc2Cl)o1)C1CC1,-5.2%,20.1%,-3.1%,-18.6%,-11.5%
N#Cc1c(NC(=S)NC(=O)C2CCCC2)sc2c1CCCCC2,-1.1%,-19.4%,6.8%,-27.7%,35.5µM*

# Screening data from PubChem.
